This note sets out measurements from PubChem BioAssay (NCI).

Structures are written as SMILES. About 79,000 compounds went through this panel and 15% of them were active in at least one assay; those are over-represented in the sample as a whole. Calls of active or inactive are those of the source. Rule as the data show it: active = growth inhibition above about 70%; inactive = the rest.

One assay can be described thus: NCI Yeast Anticancer Drug Screen. Data for the bub3 strain (AID 167). The settings on record: S. cerevisiae bub3 mutant strain, at 50.0 µM, hits give high values. In short, it runs like this: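 Steps: expose the mutant yeast strain to compound; grow alongside vehicle-treated cultures; measure growth; express inhibition against the vehicle cultures.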
Take `CCC(C#N)(c1ccccc1)N(CCc1ccccc1)C(=O)c1ccccc1` (centres undefined): the growth inhibition was -13.2% (inactive).

For `Cc1cccc(C(=O)C(O)c2cccc(C)n2)n1` (centres undefined), the growth inhibition is -20.3% (inactive). In the case of `CC[N+](CC)(CC)C[Si](C)(C)C`, the growth inhibition is 12% (inactive). As for `Cc1ccc(NC(=O)NCCCN2CCOCC2)cc1NC(=O)NCCCN1CCOCC1`, the growth inhibition was 8.3% (inactive). In the case of `C/C(=N/N(C)C)c1ccc(C)cc1`, the growth inhibition is 0.6% (inactive). `CC(=O)Nc1ccc2cc(-c3ccc(Cl)cc3)c3nnnn3c2n1`: the growth inhibition is 0.9% (inactive).

Consider `Cc1cnoc1/N=C1\C=C(Nc2oncc2C)C(=O)c2ccccc21`, for which the growth inhibition is -17.3% (inactive). As for `O=C1/C(=C\c2ccc(O)cc2)CCC/C1=C/c1ccc(Cl)c(Cl)c1`, the growth inhibition is -4.85% (inactive). Still for that read-out and setting: the result for `COC(=O)[C@H](Cc1c[nH]c2ccccc12)NP(=O)(OCCC#N)OCC1OC(n2cc(C)c(=O)[nH]c2=O)CC1N=[N+]=[N-]` (some centres undefined) reads -30.8% (inactive); that for `CC(=O)Nc1ccc(/C=N/NC(=O)/C=C/c2ccccc2)cc1`, -1% (inactive). Regarding `CSc1nc(=O)cc(N)n1C`, the growth inhibition is -7.2% (inactive). Take `O=C(O)c1cc(Cl)ccc1-c1ccc(Cl)cc1C(=O)Nc1ccc2c(c1)Cc1ccccc1-2`: the growth inhibition is 85.3% (active).

Take `CC(=O)O[C@H]1CC[C@@]2(C)[C@@H](CC[C@@H]3[C@@H]2CC[C@]2(C)[C@@H](C(=O)CCC(F)(F)F)CC[C@@H]32)C1`: the growth inhibition is 0.15% (inactive).

For the molecule `OCc1c(-c2ccc(Cl)cc2)c(-c2ccc(Cl)cc2)c2n1CCC2`, the growth inhibition is -2.35% (inactive). `C/C(CC(C)C)=N\NC(=O)Nc1ccccc1Cl`: the growth inhibition is 26.7% (inactive).

Take `O=C(NCCNCCNC(=O)C(F)(F)F)C(F)(F)F`: the growth inhibition is -1.5% (inactive). Still for that read-out and setting: in the case of `CC1(Br)CP(=O)(c2ccccc2)CC1Br` (centres undefined) it was 21.1% (inactive); in that of `COc1ccc2cc(C(=O)c3ccccc3)c(=O)oc2c1`, 12.2% (inactive). Regarding `CCOC(CCCl)c1ccc(C)cc1` (centres undefined), the growth inhibition is -33.6% (inactive). For `Cc1csc2nc3[nH]ncc3c(=O)n12`, the growth inhibition is -5.65% (inactive). On the same count and under the same terms, in the case of `CCCCCCCCCCCC(=O)c1c(O)cccc1O` it was 10.7% (inactive); in that of `CC(=O)N1c2ccccc2S(=O)(=O)c2ccccc21`, 2.05% (inactive); in that of `CC(=O)OC1CCCCCCC1`, 19.5% (inactive). As to `COc1ccc2c(NCCCCCCNc3c4ccccc4nc4cc(OC)ccc34)c3ccccc3nc2c1`, the growth inhibition is 91.5% (active).

The next assay in a line: NCI Yeast Anticancer Drug Screen. Data for the mlh1 rad18 strain (AID 175). The settings on record: S. cerevisiae mlh1 rad18 strain growth inhibition; at 50.0 µM; hits give high values. The essentials: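 In this whole-cell yeast screen, a strain with altered DNA damage repair is challenged with compound, and its growth is measured against matched vehicle-treated controls.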
Take `O=c1c2c(nc3n1CCC3)OC(c1ccccc1)C2` (centres undefined): the growth inhibition is 12.6% (inactive). Consider `C1CCC2C(C1)CCCC2NC1=NCCO1` (centres undefined), for which the growth inhibition is 12.3% (inactive). Take `O=C1/C(=C/C=C/c2ccccc2)CCC1CNc1ccc(Br)cc1` (centres undefined): the growth inhibition was 9.5% (inactive). For the molecule `COC1OC(CS(=O)(=O)O)C(O)C(O)C1O` (centres undefined), the growth inhibition is -4.3% (inactive). Consider `Cc1ccc(S(=O)(=O)[N-]C2C(=O)c3ccccc3C(=O)C2[n+]2cccc(C(N)=O)c2)cc1` (centres undefined), for which the growth inhibition was -38.8% (inactive). Still for that read-out and setting: the result for `O=C(Nc1ccc(Cl)c(Cl)c1)c1ccc(C(=O)Nc2ccc(Cl)c(Cl)c2)cc1` reads 30.3% (inactive); that for `NC(=S)NCc1ccccc1C(O)c1ccccc1` (centres undefined), 21.2% (inactive); that for `FC(F)(c1nn[nH]n1)C(F)(F)C(F)(F)c1nn[nH]n1`, -2.95% (inactive). Same read-out and setting: in the case of `Clc1cccc(N2CCN(CCN3CCc4c([nH]c5ccccc45)C3c3cccnc3)CC2)c1` (centres undefined) it was -12% (inactive). Regarding `C(#Cc1ccccc1)SC1=C(c2ccccc2)S/C(=C(\SC#Cc2ccccc2)c2ccccc2)S1`, the growth inhibition was -30.8% (inactive). `CCOC(=O)/C(C)=C/CC1=C(O)c2ccccc2C(=O)C1=O`: the growth inhibition was 16.8% (inactive). On the same count and under the same terms, in the case of `CCN(CC)c1ncnc2c1nc(C)n2Nc1ccccc1` it was -10.7% (inactive); in that of `CC(=O)c1ccc(NC(=O)/C(=N\NC(N)=O)C(C#N)CC(C)(C)C=O)cc1` (centres undefined), 16.6% (inactive); in that of `O=C(COc1cccc(Cl)c1)Nc1ccc(C(=O)CCl)cc1`, 44.5% (inactive). `O=c1c[n+](-c2ccccc2)[nH]o1`: the growth inhibition was 27.5% (inactive). Same read-out and setting: in the case of `CC1(C)CC(=O)C(/C(=N/NC(=S)NN)C(=O)Nc2nc3ccc([N+](=O)[O-])cc3s2)C(=O)C1` it was 16.4% (inactive). For the molecule `CCC(C#N)(c1ccccc1)N(CCc1ccccc1)C(=O)c1ccccc1` (centres undefined), the growth inhibition was -22.1% (inactive).

Turning to `Cc1cccc(C(=O)C(O)c2cccc(C)n2)n1` (centres undefined), the growth inhibition is 4.4% (inactive). In the case of `CC[N+](CC)(CC)C[Si](C)(C)C`, the growth inhibition is -6% (inactive). On to `Cc1ccc(NC(=O)NCCCN2CCOCC2)cc1NC(=O)NCCCN1CCOCC1`, for which the growth inhibition is 7.05% (inactive). On the same count and under the same terms, the result for `C/C(=N/N(C)C)c1ccc(C)cc1` reads 12.5% (inactive).

`CC(=O)Nc1ccc2cc(-c3ccc(Cl)cc3)c3nnnn3c2n1`: the growth inhibition was 17.8% (inactive). Turning to `Cc1cnoc1/N=C1\C=C(Nc2oncc2C)C(=O)c2ccccc21`, the growth inhibition is -8.85% (inactive). As to `O=C1/C(=C\c2ccc(O)cc2)CCC/C1=C/c1ccc(Cl)c(Cl)c1`, the growth inhibition was 24.6% (inactive). Same read-out and setting: the result for `COC(=O)[C@H](Cc1c[nH]c2ccccc12)NP(=O)(OCCC#N)OCC1OC(n2cc(C)c(=O)[nH]c2=O)CC1N=[N+]=[N-]` (some centres undefined) reads -65% (inactive). Same read-out and setting: in the case of `CC(=O)Nc1ccc(/C=N/NC(=O)/C=C/c2ccccc2)cc1` it was 2.15% (inactive); in that of `CSc1nc(=O)cc(N)n1C`, 7.9% (inactive). `O=C(O)c1cc(Cl)ccc1-c1ccc(Cl)cc1C(=O)Nc1ccc2c(c1)Cc1ccccc1-2`: the growth inhibition was 94.9% (active). The same measure, in the same setting: the result for `CC(=O)O[C@H]1CC[C@@]2(C)[C@@H](CC[C@@H]3[C@@H]2CC[C@]2(C)[C@@H](C(=O)CCC(F)(F)F)CC[C@@H]32)C1` reads 18.9% (inactive); that for `OCc1c(-c2ccc(Cl)cc2)c(-c2ccc(Cl)cc2)c2n1CCC2`, -6.85% (inactive).

Regarding `C/C(CC(C)C)=N\NC(=O)Nc1ccccc1Cl`, the growth inhibition is 6.35% (inactive). As to `O=C(NCCNCCNC(=O)C(F)(F)F)C(F)(F)F`, the growth inhibition is -41.6% (inactive).

Consider `CC1(Br)CP(=O)(c2ccccc2)CC1Br` (centres undefined), for which the growth inhibition was -6% (inactive). Turning to `COc1ccc2cc(C(=O)c3ccccc3)c(=O)oc2c1`, the growth inhibition was -13.6% (inactive). Turning to `CCOC(CCCl)c1ccc(C)cc1` (centres undefined), the growth inhibition is -20.5% (inactive). Same read-out and setting: in the case of `Cc1csc2nc3[nH]ncc3c(=O)n12` it was -14.9% (inactive); in that of `CCCCCCCCCCCC(=O)c1c(O)cccc1O`, -20.1% (inactive); in that of `CC(=O)N1c2ccccc2S(=O)(=O)c2ccccc21`, 0.25% (inactive). Same read-out and setting: in the case of `CC(=O)OC1CCCCCCC1` it was 6.05% (inactive); in that of `COc1ccc2c(NCCCCCCNc3c4ccccc4nc4cc(OC)ccc34)c3ccccc3nc2c1`, 89.7% (active).
